Results published in ChEMBL document CHEMBL1961873, “Compounds: GSK PKIS; Assays: Nanosyn kinase panel” (2012).

Columns and labels:
[1] = molecular target: Fibroblast growth factor receptor 4 (Homo sapiens) (UniProt P22455); details: at 1 µM;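 further: reported figure is the averaged percent inhibition of FGFR4, from the GSK PKIS kinase screening panel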
[2] = molecular target: Tyrosine-protein kinase Fgr (Homo sapiens) (UniProt P09769); details: at 0.1 µM
[3] = molecular target: Tyrosine-protein kinase Fgr (Homo sapiens) (UniProt P09769); details: at 1 µM
[4] = molecular target: Vascular endothelial growth factor receptor 1 (Homo sapiens) (UniProt P17948); details: at 0.1 µM
[5] = molecular target: Vascular endothelial growth factor receptor 1 (Homo sapiens) (UniProt P17948); details: at 1 µM
[6] = molecular target: Receptor-type tyrosine-protein kinase FLT3 (Homo sapiens) (UniProt P36888); details: at 0.1 µM
[7] = molecular target: Receptor-type tyrosine-protein kinase FLT3 (Homo sapiens) (UniProt P36888); details: at 1 µM
[8] = system: T1, Receptor-type tyrosine-protein kinase FLT3 (Homo sapiens), P36888 [D835Y]; details: at 0.1 µM
T1 sequence (whole entry): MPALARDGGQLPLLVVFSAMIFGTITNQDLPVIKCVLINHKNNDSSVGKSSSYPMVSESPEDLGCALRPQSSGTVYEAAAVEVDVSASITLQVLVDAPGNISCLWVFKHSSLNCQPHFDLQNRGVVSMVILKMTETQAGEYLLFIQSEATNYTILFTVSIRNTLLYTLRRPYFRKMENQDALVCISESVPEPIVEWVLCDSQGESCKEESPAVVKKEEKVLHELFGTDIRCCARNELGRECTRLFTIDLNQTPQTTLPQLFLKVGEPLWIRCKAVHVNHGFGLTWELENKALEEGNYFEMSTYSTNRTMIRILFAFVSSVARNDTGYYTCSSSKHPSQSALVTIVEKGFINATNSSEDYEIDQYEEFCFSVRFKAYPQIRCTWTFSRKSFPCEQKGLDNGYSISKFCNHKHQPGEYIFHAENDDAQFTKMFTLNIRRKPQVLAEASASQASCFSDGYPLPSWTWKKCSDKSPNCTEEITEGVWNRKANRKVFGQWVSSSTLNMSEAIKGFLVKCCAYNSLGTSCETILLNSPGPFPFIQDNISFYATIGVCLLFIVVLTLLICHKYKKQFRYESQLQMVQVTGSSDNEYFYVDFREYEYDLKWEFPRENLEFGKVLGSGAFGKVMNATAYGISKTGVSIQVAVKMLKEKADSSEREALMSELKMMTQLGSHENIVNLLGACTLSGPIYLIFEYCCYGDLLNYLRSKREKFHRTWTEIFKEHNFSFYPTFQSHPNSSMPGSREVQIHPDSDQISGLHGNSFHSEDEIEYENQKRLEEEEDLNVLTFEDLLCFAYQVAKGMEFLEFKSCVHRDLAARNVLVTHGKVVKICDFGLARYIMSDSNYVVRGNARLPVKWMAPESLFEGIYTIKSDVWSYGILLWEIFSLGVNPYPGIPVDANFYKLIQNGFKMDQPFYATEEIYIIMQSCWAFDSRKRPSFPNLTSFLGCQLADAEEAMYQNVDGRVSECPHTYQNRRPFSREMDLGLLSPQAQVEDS

[9] = molecular target: Non-receptor tyrosine-protein kinase TYK2 (Homo sapiens) (UniProt P29597); details: at 1 µM;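 further: values are mean percent inhibition of TYK2 kinase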
[10] = molecular target: T2, Tyrosine-protein kinase receptor TYRO3 (Homo sapiens) (UniProt Q06418); details: at 0.1 µM;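 further: reported percentages are averaged inhibition values of TYRO3 kinase activity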
T2 sequence (whole entry): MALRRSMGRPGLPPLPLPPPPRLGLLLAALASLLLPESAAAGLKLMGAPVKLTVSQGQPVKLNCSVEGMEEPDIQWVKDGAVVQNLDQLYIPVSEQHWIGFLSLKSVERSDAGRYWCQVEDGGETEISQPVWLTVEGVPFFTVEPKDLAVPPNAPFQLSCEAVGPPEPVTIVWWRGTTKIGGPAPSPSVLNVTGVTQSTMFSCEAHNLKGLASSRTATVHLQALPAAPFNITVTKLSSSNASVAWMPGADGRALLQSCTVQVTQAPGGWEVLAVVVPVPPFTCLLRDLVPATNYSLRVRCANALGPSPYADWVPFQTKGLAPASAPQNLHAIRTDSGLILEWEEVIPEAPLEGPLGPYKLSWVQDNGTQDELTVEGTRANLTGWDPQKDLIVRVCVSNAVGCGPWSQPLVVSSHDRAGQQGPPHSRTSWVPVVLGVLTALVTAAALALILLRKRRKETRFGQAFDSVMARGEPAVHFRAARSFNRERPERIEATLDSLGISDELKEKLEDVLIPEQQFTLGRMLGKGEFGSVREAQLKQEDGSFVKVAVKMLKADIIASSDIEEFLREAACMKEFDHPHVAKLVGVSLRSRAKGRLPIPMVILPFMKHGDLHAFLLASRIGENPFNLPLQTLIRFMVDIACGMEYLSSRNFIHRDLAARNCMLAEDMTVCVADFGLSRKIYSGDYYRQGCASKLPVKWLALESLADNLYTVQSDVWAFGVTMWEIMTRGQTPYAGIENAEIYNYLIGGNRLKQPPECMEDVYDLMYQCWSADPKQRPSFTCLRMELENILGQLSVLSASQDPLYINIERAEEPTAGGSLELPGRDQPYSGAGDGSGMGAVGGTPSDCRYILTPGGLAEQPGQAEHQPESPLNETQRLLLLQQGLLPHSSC

Non-receptor tyrosine-protein kinase TYK2 (Homo sapiens), sequence (P29597 whole entry): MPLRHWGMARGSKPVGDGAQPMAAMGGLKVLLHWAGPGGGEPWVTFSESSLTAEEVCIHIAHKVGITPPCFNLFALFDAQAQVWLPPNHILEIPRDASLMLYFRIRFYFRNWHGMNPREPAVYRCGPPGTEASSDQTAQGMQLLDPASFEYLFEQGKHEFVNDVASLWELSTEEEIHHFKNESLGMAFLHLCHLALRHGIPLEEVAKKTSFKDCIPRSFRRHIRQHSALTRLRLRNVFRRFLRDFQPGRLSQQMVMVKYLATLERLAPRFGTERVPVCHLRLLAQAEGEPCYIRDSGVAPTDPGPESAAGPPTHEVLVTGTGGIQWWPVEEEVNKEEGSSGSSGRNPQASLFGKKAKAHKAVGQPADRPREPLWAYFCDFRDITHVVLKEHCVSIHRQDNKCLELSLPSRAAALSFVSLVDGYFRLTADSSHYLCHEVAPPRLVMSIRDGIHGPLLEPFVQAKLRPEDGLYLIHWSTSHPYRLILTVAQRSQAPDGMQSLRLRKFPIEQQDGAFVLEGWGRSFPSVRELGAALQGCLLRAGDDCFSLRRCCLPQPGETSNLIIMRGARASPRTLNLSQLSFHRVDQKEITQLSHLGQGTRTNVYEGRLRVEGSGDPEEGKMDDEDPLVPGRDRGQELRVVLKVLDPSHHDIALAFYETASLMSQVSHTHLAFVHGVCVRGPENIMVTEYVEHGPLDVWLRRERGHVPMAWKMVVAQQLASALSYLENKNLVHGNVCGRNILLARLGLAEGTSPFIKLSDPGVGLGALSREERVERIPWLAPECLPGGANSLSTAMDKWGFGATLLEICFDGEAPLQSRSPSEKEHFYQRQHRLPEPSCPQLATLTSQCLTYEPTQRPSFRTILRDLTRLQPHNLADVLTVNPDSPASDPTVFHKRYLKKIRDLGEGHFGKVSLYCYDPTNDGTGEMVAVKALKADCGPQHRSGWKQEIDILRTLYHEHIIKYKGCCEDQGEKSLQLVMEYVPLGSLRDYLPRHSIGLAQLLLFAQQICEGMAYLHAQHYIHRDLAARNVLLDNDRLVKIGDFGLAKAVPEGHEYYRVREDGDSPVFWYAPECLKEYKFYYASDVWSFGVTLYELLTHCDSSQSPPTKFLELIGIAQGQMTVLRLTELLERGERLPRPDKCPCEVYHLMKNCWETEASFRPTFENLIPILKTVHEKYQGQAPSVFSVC
Vascular endothelial growth factor receptor 1 (Homo sapiens), sequence (P17948 whole entry): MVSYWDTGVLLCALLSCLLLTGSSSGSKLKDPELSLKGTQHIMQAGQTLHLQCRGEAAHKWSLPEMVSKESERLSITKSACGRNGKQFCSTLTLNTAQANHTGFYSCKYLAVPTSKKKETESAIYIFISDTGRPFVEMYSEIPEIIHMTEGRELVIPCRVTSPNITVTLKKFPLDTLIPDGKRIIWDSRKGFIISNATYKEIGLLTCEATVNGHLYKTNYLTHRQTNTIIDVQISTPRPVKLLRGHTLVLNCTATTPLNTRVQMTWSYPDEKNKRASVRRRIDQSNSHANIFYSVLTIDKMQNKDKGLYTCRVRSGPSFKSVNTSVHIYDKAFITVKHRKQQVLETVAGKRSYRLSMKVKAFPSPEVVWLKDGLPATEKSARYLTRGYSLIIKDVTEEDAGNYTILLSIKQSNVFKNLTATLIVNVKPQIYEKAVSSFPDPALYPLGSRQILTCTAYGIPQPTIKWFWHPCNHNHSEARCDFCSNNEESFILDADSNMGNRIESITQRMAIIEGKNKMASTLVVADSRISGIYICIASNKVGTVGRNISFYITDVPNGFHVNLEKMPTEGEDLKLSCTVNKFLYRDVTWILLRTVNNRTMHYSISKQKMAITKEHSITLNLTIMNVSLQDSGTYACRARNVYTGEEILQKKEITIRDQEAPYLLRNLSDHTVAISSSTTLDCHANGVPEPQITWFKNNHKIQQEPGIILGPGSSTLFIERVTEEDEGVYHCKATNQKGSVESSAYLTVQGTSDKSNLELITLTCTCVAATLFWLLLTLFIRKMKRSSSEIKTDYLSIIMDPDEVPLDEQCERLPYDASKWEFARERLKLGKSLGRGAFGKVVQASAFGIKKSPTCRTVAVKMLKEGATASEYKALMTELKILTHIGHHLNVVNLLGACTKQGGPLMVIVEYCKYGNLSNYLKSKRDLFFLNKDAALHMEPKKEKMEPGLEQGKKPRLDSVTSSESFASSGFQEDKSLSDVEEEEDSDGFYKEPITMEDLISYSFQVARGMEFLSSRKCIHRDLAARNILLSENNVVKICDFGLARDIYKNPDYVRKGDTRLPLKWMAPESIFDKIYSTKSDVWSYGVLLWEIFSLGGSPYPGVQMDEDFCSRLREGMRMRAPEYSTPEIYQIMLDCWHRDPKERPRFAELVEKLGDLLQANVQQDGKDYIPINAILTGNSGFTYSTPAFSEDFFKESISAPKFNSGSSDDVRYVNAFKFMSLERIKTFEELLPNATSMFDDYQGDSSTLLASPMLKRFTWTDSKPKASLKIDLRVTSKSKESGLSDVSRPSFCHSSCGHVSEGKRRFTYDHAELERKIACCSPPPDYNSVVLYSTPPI
Fibroblast growth factor receptor 4 (Homo sapiens), sequence (P22455 22-802 limits assumed): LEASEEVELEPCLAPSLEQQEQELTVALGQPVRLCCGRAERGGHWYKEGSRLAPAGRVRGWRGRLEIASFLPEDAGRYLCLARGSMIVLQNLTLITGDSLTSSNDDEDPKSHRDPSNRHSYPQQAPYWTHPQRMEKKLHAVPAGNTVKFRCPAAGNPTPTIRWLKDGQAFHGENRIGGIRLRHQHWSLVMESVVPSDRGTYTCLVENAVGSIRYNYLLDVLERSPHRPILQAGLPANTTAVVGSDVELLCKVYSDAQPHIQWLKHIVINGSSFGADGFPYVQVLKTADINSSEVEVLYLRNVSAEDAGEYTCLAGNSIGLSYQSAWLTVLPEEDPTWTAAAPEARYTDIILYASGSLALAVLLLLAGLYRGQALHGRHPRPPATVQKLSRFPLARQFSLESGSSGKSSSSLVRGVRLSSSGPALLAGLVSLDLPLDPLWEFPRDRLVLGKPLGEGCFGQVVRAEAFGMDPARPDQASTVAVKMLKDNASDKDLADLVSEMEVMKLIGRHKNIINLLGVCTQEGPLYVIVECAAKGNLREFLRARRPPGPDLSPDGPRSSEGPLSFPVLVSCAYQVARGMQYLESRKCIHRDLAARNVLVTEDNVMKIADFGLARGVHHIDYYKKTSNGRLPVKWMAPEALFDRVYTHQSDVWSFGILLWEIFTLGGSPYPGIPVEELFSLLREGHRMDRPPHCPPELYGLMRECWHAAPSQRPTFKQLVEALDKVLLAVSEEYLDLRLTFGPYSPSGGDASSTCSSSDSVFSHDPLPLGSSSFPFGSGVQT
Tyrosine-protein kinase Fgr (Homo sapiens), sequence (P09769 2-529 limits assumed): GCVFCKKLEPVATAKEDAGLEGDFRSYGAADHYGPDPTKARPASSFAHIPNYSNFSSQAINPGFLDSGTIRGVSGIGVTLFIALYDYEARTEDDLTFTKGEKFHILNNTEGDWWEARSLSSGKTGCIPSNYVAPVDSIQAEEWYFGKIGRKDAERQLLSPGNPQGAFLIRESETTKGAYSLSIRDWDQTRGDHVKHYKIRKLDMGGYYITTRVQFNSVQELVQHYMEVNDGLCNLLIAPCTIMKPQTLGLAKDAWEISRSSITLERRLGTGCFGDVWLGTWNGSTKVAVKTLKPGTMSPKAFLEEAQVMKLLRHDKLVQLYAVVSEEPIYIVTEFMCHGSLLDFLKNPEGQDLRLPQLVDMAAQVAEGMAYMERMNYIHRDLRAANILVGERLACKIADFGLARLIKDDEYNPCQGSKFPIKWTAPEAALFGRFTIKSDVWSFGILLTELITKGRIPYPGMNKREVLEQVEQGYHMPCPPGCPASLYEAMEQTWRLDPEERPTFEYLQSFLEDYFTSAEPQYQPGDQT

Structure (SMILES)	inhibition [1]	inhibition [2]	inhibition [3]	inhibition [4]	inhibition [5]	inhibition [6]	inhibition [7]	inhibition [8]	inhibition [9]	inhibition [10]
CCc1cccc(CC)c1/C=C/c1cncc(C(=O)NC)c1	0.35%	3.25%	11.7%	4.96%	2.13%	2.07%	4.49%	2.46%	-3.91%	1.2%
CCS(=O)(=O)c1ccc(OC)c(Nc2ncc(-c3ccccc3Cl)o2)c1	4.03%	3.37%	17%	3.73%	13.8%	2.1%	21.1%	7.14%	-1.06%	5.33%
CN(C)c1ccc2c(c1)/C(=C/Nc1ccc(S(N)(=O)=O)cc1)C(=O)N2	3.82%	2.49%	16.7%	1.02%	12.6%	3.53%	17.7%	0.41%	17.2%	3.54%
C[C@@H](Oc1cc(-n2cnc3ccc(OCC4CCN(C)CC4)cc32)sc1C(N)=O)c1ccccc1Cl	4.52%	2.78%	13.7%	1.38%	-0.37%	6.77%	16.1%	-8.99%	-4.49%	2.99%
Cc1ccc(C(=O)NC(C)C)cc1-c1ccc(C(=O)NCC2CC2)cc1	0.47%	-1.7%	-1.1%	0.43%	-1.81%	-4.25%	-1.66%	-1.15%	2.94%	-2.22%
O=C1Nc2ccc(I)cc2C1=Cc1cc(Br)c(O)c(Br)c1	5.57%	0.14%	3.52%	-0.02%	-1.49%	2.03%	5.54%	-4.08%	-0.2%	2.41%
Fc1ccc(-c2nc3n(c2-c2ccncc2)CCS3)cc1	-1.43%	3.23%	5.64%	0.95%	4.64%	2.5%	4.49%	4.1%	-3.88%	2.21%
Fc1ccc(-c2ncn(CCCN3CCOCC3)c2-c2ccncc2)cc1	0.42%	-2.23%	3.21%	-2.17%	0.42%	0.43%	1.49%	-3.55%	-0.81%	-0.71%
COc1ccc2ncn(-c3cc(O[C@H](C)c4ccccc4Cl)c(C(N)=O)s3)c2c1	-2.23%	2.3%	3.06%	0.27%	3.7%	-1.31%	4.52%	2.46%	-5.78%	3.88%
O=C(NCC1CC1)c1ccc(-c2cccc(C(=O)NC3CC3)c2)cc1	0.84%	-0.78%	4.28%	2.16%	3.45%	1.49%	3.46%	0.3%	-5.6%	3.93%
c1ccc(Oc2ccc(Nc3ncc(-c4ccccc4)o3)cc2)cc1	3.31%	1.2%	4.81%	1.53%	4.46%	2.44%	13.3%	0.51%	-0.96%	2.18%
c1ccc(-c2n[nH]cc2-c2ccnc(-c3ccc(OCCN4CCOCC4)cc3)c2)nc1	4.93%	4.14%	6.86%	3.88%	15.6%	-2.01%	1.37%	-0.15%	1.87%	-0.18%
C/C(Nc1ccc(S(N)(=O)=O)cc1)=C1/C(=O)Nc2ccccc21	3.59%	0.92%	11.4%	10.8%	23.6%	13.9%	62.9%	7.17%	6.88%	1.52%
O=C(Nc1n[nH]c2cc(-c3ccccc3)ccc12)C1CC1	0.83%	1.51%	12.8%	3.64%	2.3%	0.48%	2.82%	-3.75%	-4.78%	3.71%
CCc1ccc(Oc2nccc(-c3c(-c4ccc(F)cc4)ncn3C3CCNCC3)n2)cc1	1.42%	2.39%	6.95%	2.69%	3.25%	5.16%	5.11%	-2.28%	-1.9%	1.15%
NS(=O)(=O)c1ccc(N/N=C2\C(=O)Nc3ccc(C(=O)NCCCn4ccnc4)cc32)cc1	2.46%	5.97%	13.4%	0.63%	5.48%	3.35%	18.5%	2.34%	-1.72%	4.1%
O=C(Nc1n[nH]c2nc(-c3ccco3)ccc12)C1CC1	2.6%	0.22%	4.92%	1.05%	7.88%	0.89%	9.22%	-0.89%	-1.09%	2.23%
Nc1nccc(-c2c(-c3ccc(F)cc3)ncn2C2CCC(O)CC2)n1 (centres undefined)	0.55%	1.87%	16.5%	0.09%	1.16%	1.8%	-0.14%	3.94%	0.09%	0.62%
NS(=O)(=O)c1ccc(N/N=C2\C(=O)Nc3ccc(-c4cnco4)cc32)cc1	-2.44%	3.25%	12.9%	-0.89%	7.48%	5.93%	38.3%	22.6%	9.13%	2.48%
COc1cc(Nc2ncc3c(C)nc(-c4cccc(C(F)(F)F)c4)n3n2)cc(OC)c1OC	0.75%	7.22%	14%	2.19%	5.18%	6.14%	36.3%	3.11%	-1.24%	4.04%

Structure (SMILES)	inhibition [1]	inhibition [2]	inhibition [3]	inhibition [4]	inhibition [5]	inhibition [6]	inhibition [7]	inhibition [8]	inhibition [9]	inhibition [10]
COc1cccc(/C=N/Nc2ncnc3c2cnn3-c2cccc(OC)c2)c1	0.32%	1.37%	8.08%	3.79%	0.71%	0.18%	4.83%	-0.05%	-1.11%	3.49%
NC(=O)c1ccc(Oc2nccc(-c3c(-c4ccc(F)cc4)ncn3C3CCNCC3)n2)cc1	3.45%	1.87%	3.62%	0.89%	-0.43%	2.76%	4.78%	0.27%	-4.56%	2.41%
COc1cc(N2CCN(C(C)C)CC2)ccc1Nc1nc(Nc2ccc(F)cc2C(=O)NC[C@@H](O)CO)c2cc[nH]c2n1	-2.11%	4.37%	1.14%	1.41%	1.28%	1.53%	2.54%	0.41%	-2.95%	2.87%
Cc1ccc(NC(=O)c2ccoc2)cc1-c1ccc(C(=O)NCC2CC2)cc1	1.63%	2.23%	3.07%	1.47%	8.07%	0.8%	0.9%	-5.38%	-0.16%	0.97%
CCS(=O)(=O)c1ccc(OC)c(Nc2ncc(-c3cccc(-c4ccccc4F)c3)o2)c1	16.3%	11.9%	52.1%	24.9%	68.4%	6.25%	30%	5.31%	1.31%	3.28%
C#Cc1cccc(Nc2ncnc3ccc(OCCCCNCCS(C)(=O)=O)cc23)c1	-1.61%	10.5%	15.5%	2.51%	4.95%	1.29%	2.94%	3.91%	-1.47%	2.65%
C[C@@H](Oc1cc(-n2cnc3ccc(OC4CCN(C)CC4)cc32)sc1C(N)=O)c1ccccc1Cl	-1.19%	3.65%	4.89%	1.54%	3.12%	3.07%	14.4%	1.72%	-7.54%	2.39%
NC(=O)Cc1ccccc1Oc1nccc(-c2c(-c3ccc(F)cc3)ncn2C2CCNCC2)n1	0.51%	0.84%	2.97%	0.07%	0.23%	-1.59%	1.61%	-3.58%	-2.45%	0.04%
Fc1ccc(-c2c(-c3ccncc3)nc3n2CCS3)cc1	0.11%	2.37%	2.64%	0.25%	1.28%	0.81%	1.71%	-1.87%	0.83%	1.94%
COc1cc2ncn(-c3cc(OCc4cccs4)c(C(N)=O)s3)c2cc1OC	1.23%	11.1%	13.7%	2.16%	10.3%	0.99%	4.24%	-6.36%	0.53%	2.86%
NC(=O)c1cc(-c2ccc(F)cc2)cc(-c2ccncc2)c1N	-0.36%	5.32%	3.24%	0.41%	0.85%	3.14%	2.01%	-6.54%	-2.58%	4.68%
COc1ccc(C2=C(N3CCc4ccccc43)C(=O)NC2=O)cc1	1.06%	5.11%	3.99%	1.27%	2.89%	3.27%	2.59%	5.76%	-5.5%	4.63%
CS(=O)(=O)CCNCc1ccc(-c2ccc3ncnc(Nc4ccc(OCc5ccccc5)c(Br)c4)c3c2)o1	-1.47%	4.84%	10.8%	-0.47%	2.16%	4.34%	1.3%	-8.89%	-4.08%	2.52%
CCc1nccc2c1nc(-c1nonc1N)n2CC	1.32%	-0.77%	3.85%	-0.82%	1.6%	-0.04%	0.33%	-2.37%	-2.82%	-0.74%
Cc1ccc(C(=O)NC2CCC2)cc1-c1ccc(C(=O)NCC2CC2)cc1	1.12%	0.84%	4.82%	1.31%	-0.61%	0.07%	1.62%	0.48%	-2.49%	1.07%
Cc1nnc(-c2ccc(C)c(-c3ccc(C(=O)NCc4ccc(Cl)cc4)cc3)c2)o1	-3.75%	4.76%	1.82%	2.48%	2.52%	2.13%	0.77%	2.22%	-3.78%	2.85%
COc1cc(Nc2ncc(-c3ccccc3)o2)cc(OC)c1OC	1.36%	3.9%	29.4%	8.63%	–	61.7%	90.8%	14.2%	6.55%	-1.23%
CN(C)CCCNc1nccc(-c2c(-c3ccc(F)cc3)nn3cc(C(F)(F)F)ccc23)n1	-0.45%	1.41%	9.12%	0.51%	1.19%	0.5%	4.18%	-2.41%	-0.14%	1.1%
FC(F)(F)c1cccc(Nc2nccc(-c3cnn4nc(-c5ccccc5)ccc34)n2)c1	1.26%	2.98%	8.69%	2.04%	1.17%	1.84%	18.2%	-4.32%	-5.81%	-0.57%
Fc1ccc(-c2ncn(C3CCNCC3)c2-c2ccnc(Oc3ccc4c(c3)OCO4)n2)cc1	0.91%	3.23%	7.38%	0.92%	2.35%	4.05%	7.47%	-0.87%	-3.97%	1.93%
